The list is not random: actives were taken first. Their share in the collection is about 19%.
Giardia killer = Giardia lamblia killing | 0.15% of 340,000 active | activity change, % at 7.66 µM, hits read low | Giardia lamblia trophozoite viability; in the data active = activity change below about -80%; inconclusive = between about -30% and that limit;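 note: parasites exposed to compound for two days anaerobically before the ATP read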
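Luminescence from cellular ATP indicates surviving trophozoites (100 cells/well) following 48 hrs anaerobic compound treatment at 37 deg C; signal develops 15-30 min at room temperature.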
IL-1B inflam inh = inhibitors of inflammasome signaling (IL-1 beta secretion); THP-1 LPS/ATP IL-1B secretion, AlphaLISA, 16 h; stronger effect = lower value; activity change, % at 57.5 µM; 4.7% of 360,000 active; AID 743279; in the data active = activity change below about -50%; inconclusive = mostly about -30% to -49%
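Secreted IL-1B measured by AlphaLISA bead assay after 16 h compound exposure of THP-1 cells; compounds (final up to 57.5 uM) added 1 h before LPS (250 ng/mL) and ATP (1.25 mM) stimulation; lower signal means less secretion.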
TDP1 block = TDP1 (human) enzyme inhibition; Q9NUW8; recombinant TDP1, AlphaScreen DNA substrate cleavage; Potency, µM (top dose mostly 130 µM), inactives show at the highest dose activity change, negative = inhibition, actives largely listed as inhibitors; 0.28% of 350,000 active; AID 485290; note: potency is the fitted concentration of half-maximal effect; nearly all actives have a fitted effect of over 40% in size
Target sequence (Q9NUW8 whole entry, looked up): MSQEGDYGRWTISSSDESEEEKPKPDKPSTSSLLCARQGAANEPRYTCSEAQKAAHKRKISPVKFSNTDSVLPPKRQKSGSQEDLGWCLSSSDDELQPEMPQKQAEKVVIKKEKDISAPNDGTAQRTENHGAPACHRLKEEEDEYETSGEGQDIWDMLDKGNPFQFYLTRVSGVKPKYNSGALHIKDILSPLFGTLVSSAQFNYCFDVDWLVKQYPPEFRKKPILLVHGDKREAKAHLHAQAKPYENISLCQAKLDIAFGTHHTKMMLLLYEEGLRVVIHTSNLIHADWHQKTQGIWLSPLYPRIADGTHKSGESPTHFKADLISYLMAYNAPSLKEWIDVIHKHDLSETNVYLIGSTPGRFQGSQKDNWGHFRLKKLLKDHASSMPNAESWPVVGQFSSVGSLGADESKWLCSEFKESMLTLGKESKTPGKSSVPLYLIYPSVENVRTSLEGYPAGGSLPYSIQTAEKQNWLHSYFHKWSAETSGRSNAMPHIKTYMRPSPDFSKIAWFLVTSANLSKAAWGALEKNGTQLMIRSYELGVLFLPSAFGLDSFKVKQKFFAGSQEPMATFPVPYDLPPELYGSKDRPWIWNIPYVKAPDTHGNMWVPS
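Here, a 5' biotin and 3' phosphotyrosine-FITC DNA oligonucleotide reports Tdp1 activity: intact substrate bridges AlphaScreen beads, while cleavage leaves a 3' phosphate and drops signal. All incubations at room temperature.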
TDP1 cell noCPT = qHTS for Inhibitors of human tyrosyl-DNA phosphodiesterase 1 (TDP1): qHTS in cells in absence of CPT | DT40 Tdp1-/- hTDP1 cells, no CPT, ATP luminescence, 48 h | Potency, µM (titrated, usually from 46.2 µM), for the others: top-dose activity change, negative = growth inhibition, most hits filed as inhibitors | 15% of 420,000 active | AID 686978, 2013; note: potency is the fitted concentration of half-maximal effect; nearly all actives have a fitted effect of over 55% in size
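Chicken DT40 Tdp1-/- cells stably complemented with human TDP1 were seeded at 400 cells/well with DMSO in place of 20 nM camptothecin. After compound pinning, cells grew at least 48 hr at 37 °C; viability read by CellTiter-Glo luminescence.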
ELG1 repair inh = inhibitors of ELG1-dependent DNA repair in HEK293T cells; HEK293T ELG1-luciferase reporter, luminescence, 16 h; DNA damage induced by 5-fluorouridine; Potency, µM (doses to about 46.1 µM), inactives show at the highest dose activity change, negative = inhibition, hits mostly inhibitors; 2.3% of 330,000 active; note: potency is the fitted concentration of half-maximal effect; nearly all actives have a fitted effect of over 55% in size
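5-Fluorouridine DNA damage + compound/DMSO, 2,000 cells/well, 16 h, 37 °C/5% CO2. ONE-Glo, 30 min RT, luminescence. Readout = decrease in reporter signal.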
TDP1 cell CPT = growth inhibition of DT40 Tdp1-/-;hTDP1 cells with camptothecin (screen for TDP1 inhibitors); 12% of 420,000 active; chicken DT40 Tdp1-/-;hTDP1 cells + 20 nM CPT, ATP luminescence, 48 h; Potency, µM (doses to about 46.2 µM), without a hit: at the highest dose activity change, negative = growth inhibition, hits mostly inhibitors; note: potency is the fitted concentration of half-maximal effect; nearly all actives have a fitted effect of over 55% in size
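Cell growth measured by CellTiter-Glo luminescence after a minimum 48 h, 37 C compound exposure with 20 nM CPT in Tdp1-knockout DT40 cells stably expressing hTDP1, seeded 400/well; qHTS titration format.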
ELG1 FLuc counter = luciferase inhibition in cell-free luciferin readout for ELG1 hits; shares compounds with ELG1 repair inh; cell-free firefly luciferase luminescence counter-screen, ViewLux; Potency, µM (top dose mostly 46.1 µM), for the others: top-dose activity change, negative = inhibition, most hits filed as inhibitors; 3% of 350 active; AID 624247; note: potency is the fitted concentration of half-maximal effect
ELG1 Luc conf = confirmation of human ELG1-dependent DNA repair inhibitors | Potency, µM (top dose mostly 46.1 µM), without a hit: top-dose activity change, negative = inhibition, most hits filed as inhibitors | 68% of 670 active | HEK293T ELG1-luciferase levels, luminescence; cells co-treated with 5-fluorouridine | shares compounds with ELG1 repair inh; note: potency is the fitted concentration of half-maximal effect; nearly all actives have a fitted effect of over 55% in size
ELG1 MMS Luc = inhibits ELG1-dependent repair under MMS stimulation in HEK293T cells; shares compounds with ELG1 repair inh; HEK293T luciferase-tagged ELG1 level, MMS stimulated; Potency, µM (top dose mostly 46.1 µM), for the others: at the top dose activity change, negative = inhibition, most hits filed as inhibitors; 53% of 670 active; AID 624249; note: potency is the fitted concentration of half-maximal effect; nearly all actives have a fitted effect of over 60% in size
ELG1 5FU viab = confirmation of ELG1 repair inhibitors: viability with 5FU; AID 624250; 670 tested, under 10 active; shares compounds with ELG1 repair inh; cell viability with 5-FU, ELG1-dependent repair; Potency, µM (doses to about 46.1 µM), for the others: top-dose activity change, negative = viability loss, hits mostly cytotoxic;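 note: ELG1-luc HEK293T cells cotreated with 5-fluorouridine at 10 µM final; potency is the fitted concentration of half-maximal effect; viability measured 16 h after compound addition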
ELG1 MMS viab = confirmation of ELG1 repair inhibitors: viability with MMS. shares compounds with ELG1 repair inh. Cell viability with MMS, ELG1-dependent DNA repair. Potency, µM (series often up to 46.1 µM), for inactives: top-dose activity change, negative = viability loss, usual class: cytotoxic. 33% of 670 active;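 note: ELG1-luc HEK293T cells co-treated with 10 µM MMS; potency is the fitted concentration of half-maximal effect; viability read 16 h after compound addition; nearly all actives have a fitted effect of over 60% in size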
Cell viab unstim = unstimulated viability counter-screen for ELG1 repair hits; cell viability counter-screen, unstimulated, luminescence; shares compounds with ELG1 repair inh; AID 624252; Potency, µM (top dose mostly 45.9 µM), for the others: at the highest dose activity change, negative = loss of viability, hits mostly cytotoxic; 8% of 900 active;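 note: potency is the fitted concentration of half-maximal effect; compound exposure lasted 16 hours before reading; nearly all actives have a fitted effect of over 55% in size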
FLuc enzyme = firefly luciferase inhibition counter-screen | Potency, µM (series often up to 57.5 µM), for the others: top-dose activity, negative = inhibition, hits mostly inhibitors | shares compounds with ELG1 repair inh | AID 624253 | purified firefly luciferase, luminescence counter-screen | 10% of 350 active; note: potency is the fitted concentration of half-maximal effect
The depositor's hits bear a star; ? = inconclusive; nt = not tested or not shown. Unless noted, calls come from the whole dose curve; as a rule, active = well fitted curve in the direction sought with a large enough effect; inconclusive = small, poorly fitted or top-dose-only effect, or another doubt; inactive = no such curve, though single readings can be large; an effect the other way counts as inactive or inconclusive. % is set by controls: 0 for no effect and ±100 for the full control effect.

SMILES | Giardia killer | IL-1B inflam inh | TDP1 block | TDP1 cell noCPT | ELG1 repair inh | TDP1 cell CPT | ELG1 FLuc counter | ELG1 Luc conf | ELG1 MMS Luc | ELG1 5FU viab | ELG1 MMS viab | Cell viab unstim | FLuc enzyme
Cc1ccc(S(=O)(=O)NCCc2nnc3ccc(SCC(=O)Nc4nc5ccccc5s4)nn23)cc1 | nt | nt | -2% | nt | -3% | nt | ? | -2% | 4% | 0% | 2% | 0% | -5%
O=c1cc2nc(-c3cccs3)nc(SCCOc3ccc(Cl)cc3)n2[nH]1 | nt | nt | -3% | ? | nt | ? | nt | nt | nt | nt | nt | nt | nt
COc1ccccc1/C=C/c1nc2ccccc2o1 | nt | nt | nt | -17% | nt | -15% | nt | nt | nt | nt | nt | 0% | nt
O=C(C1CCCN(c2ncnc3c2nc2n3CCCCC2)C1)N1CCN(c2ccccc2F)CC1 (stereo not given) | 8 | -6 | 4% | 9.2µM* | 9.2µM* | ? | -7% | 11µM* | 25µM* | -7% | -8% | ? | -5%
COc1ccc(OCC(=O)N2CCN(c3cccc(Cl)c3)CC2)cc1 | 0 | -5 | 8% | ? | ? | ? | nt | nt | nt | nt | nt | nt | nt
Cc1ccc(NC(=O)Cn2cnc3ccccc32)cc1C | 20 | 28 | 2% | ? | 4.6µM* | ? | nt | 4% | ? | -8% | ? | ? | nt
O=C(/C=C/c1ccc(F)cc1)NC(=S)NNC(=O)c1cnccn1 | 0 | 78 | 10% | 3.3µM* | 2.3µM* | 3.7µM* | nt | ? | 20µM* | -8% | -14% | -13% | nt
O=C(Nc1ccc(F)c(F)c1)c1cnn2c1NC(=C1CC1)C=C2C(F)(F)F | nt | nt | nt | -15% | nt | -15% | nt | nt | nt | nt | nt | nt | nt
CN(CC(=O)Nc1cccc(F)c1)C(=O)CN1C(=O)NC2(CCCC2)C1=O | 7 | 3 | 0% | ? | 12% | ? | nt | nt | nt | nt | nt | nt | nt
COc1ccc(/C=C/c2ccc3ccccc3n2)c(OC)c1 | nt | nt | nt | 11µM* | nt | 16µM* | -9% | nt | nt | nt | nt | -25% | ?

Assay outcomes as filed in PubChem.
